Here are results for seven sequences from the supplement of paper PMC6555819.

Common to all, as to experiment: PBM binding z-score (relative to random genomic background probes); higher = stronger binding; sequences stand for … in GC…GCGATTGACAGCGTAGAATGAAGG
For test [1], the system named is FXR:RXRa (NR concentration 270 nM, RXRa partner concentration 90 nM). In a few lines: (§1)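 Custom Agilent 4×180K protein-binding microarrays carried double-stranded probes, each with a 34-nt variable region. These regions held direct-repeat seeds, single-nucleotide variants, half-site ablations and random human genomic background sequences. Ligand-free nuclear receptor dimers were incubated on the arrays for 1 h, antibodies against each partner (one per run) detected binding, and scanned fluorescence was regression-normalized. Binding z-scores take the random background probes as reference.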

In test [2] the test system is LXRa:RXRa (NR concentration 270 nM, RXRa partner concentration 90 nM). In a few lines: as §1
Test [3] concerns LXRa homodimer (NR concentration 270 nM). In a few lines: as §1
Test [4] deals with LXRb:RXRa (NR concentration 270 nM, RXRa partner concentration 90 nM). The procedure, abridged:
as §1

The subject of test [5] is LXRb homodimer (NR concentration 270 nM). In a few lines: as §1
For test [6], the system named is PPARa:RXRa (NR concentration 270 nM, RXRa partner concentration 90 nM). The procedure, abridged:
as §1

Test [7] has as its system PPARg:RXRa (NR concentration 180 nM, RXRa partner concentration 90 nM). In a few lines:
as §1

For test [8], the system named is PPARg:RXRa 270nM:90nM, anti-RXR (NR concentration 270 nM, RXRa partner concentration 90 nM). In a few lines:
as §1

In test [9] the test system is PPARg:RXRa 30nM:10nM, anti-RXR (NR concentration 30 nM, RXRa partner concentration 10 nM). In a few lines: as §1
The subject of test [10] is PPARg:RXRa 90nM:30nM, anti-RXR (NR concentration 90 nM, RXRa partner concentration 30 nM). In a few lines:
as §1

In test [11] the test system is PPARg:RXRa DBDmut IVT, anti-RXR (DBD mutation: RXRa K156A/R161A, NR concentration 270 nM, RXRa partner concentration 90 nM). The procedure, abridged: as §1
Test [12] deals with PPARg:RXRa IVT, anti-PPARg (NR concentration 270 nM, RXRa partner concentration 90 nM). In a few lines: as §1
Test [13] has as its system PPARg DBDmut:RXRa IVT, anti-PPARg (DBD mutation: PPARg1 K132A/R137A, NR concentration 270 nM, RXRa partner concentration 90 nM). In a few lines: as §1
Test [14] has as its system PPARg DBDmut IVT, anti-PPARg (DBD mutation: PPARg1 K132A/R137A, NR concentration 270 nM). The procedure, abridged: as §1
Test [15] relates to PPARg homodimer (NR concentration 180 nM). In a few lines: as §1
Test [16] concerns PXR:RXRa (NR concentration 270 nM, RXRa partner concentration 90 nM). In a few lines: as §1
Test [17] has as its system PXR homodimer (NR concentration 270 nM). In a few lines:
as §1

Test [18] relates to RARa:RXR (NR concentration 270 nM, RXRa partner concentration 90 nM). In a few lines: as §1
In test [19] the test system is RARa homodimer (NR concentration 270 nM). The procedure, abridged:
as §1

For test [20], the system named is RARb:RXRa (NR concentration 270 nM, RXRa partner concentration 90 nM). The procedure, abridged: as §1

As to ACTCGGAGGACAAAGATCAGAGCTACGCCAGTGA, the PBM binding z-score in test [1] is -0.308; in test [2] it was -0.42; in test [3], -0.56; in test [4], -0.616; in test [5], -0.443; in test [6], 0.399. Further, the PBM binding z-score was 1.61 in test [7]; 2.24 in test [8]; 0.508 in [9]; 1.43 in test [10]; 0.131 in test [11]; -0.127 in [12]. Also, the PBM binding z-score was -1.09 in [13]; -0.113 in test [14]; -0.398 in test [15]; -0.522 in test [16]; -0.433 in [17]; -0.384 in test [18]. Also, the PBM binding z-score is -0.637 in test [19] and 0.778 in test [20].
In the case of CCTCACGGGTCACTGACAGGTTATAGCATTTGGA, the PBM binding z-score in test [1] was 4.72; in test [2], 3.72; in [3], 0.511; in test [4], 3.24; in test [5], -0.196; in test [6] it was 4.66. Besides, the PBM binding z-score in test [7] was 3.37; in test [8] it was 3.34; in test [9], 0.625; in test [10] it was 1.85; in [11], 1.77; in [12], 2.15. In addition, the PBM binding z-score in test [13] is -0.537; in test [14], -0.176; in test [15], 1.89; in test [16] it was 3.33; in test [17], 0.0959; in test [18] it was 3.98. The PBM binding z-score was determined as 0.868 in [19] and 3.85 in test [20].
For the sequence CCGACTGGAGCATAAGGTTACCATAAGCCAGCCC, the PBM binding z-score is 0.0844 in test [1]; 1.93 in test [2]; 0.131 in test [3]; 0.754 in test [4]; -0.551 in [5]; 0.887 in test [6]. Also, the PBM binding z-score in test [7] was 0.85; in test [8], 1.49; in [9] it was -0.133; in [10], 0.657; in test [11], 0.771; in test [12], 0.172. The PBM binding z-score in [13] was -0.467; in test [14], -1.49; in test [15], -0.0887; in test [16] it was 0.241; in test [17], -0.0972; in test [18], 1.11. Moreover, the PBM binding z-score turned out to be 0.0423 in [19] and 0.916 in test [20].
Take AGTCAAAGTTCATCTATGTAACGTAAGATATGCT: the PBM binding z-score in test [1] came out at 6.5; in test [2] it was 5.79; in test [3] it was 5.16; in [4], 3.59; in test [5], 1.69; in test [6] it was 4.44. Also, the PBM binding z-score in test [7] turned out to be 6.21; in test [8], 5.9; in test [9], 3.03; in [10] it was 5.29; in test [11], 0.144; in test [12], 2.33. In addition, the PBM binding z-score came out at 0.955 in test [13]; 1.14 in test [14]; 3.7 in test [15]; 5.09 in test [16]; 5.26 in test [17]; 3.82 in [18]. For the same sequence, the PBM binding z-score in [19] is 1.52; in test [20] it was 4.89.
On to AGTCAAAGTACATCTAGGTAACGTAAGATATGCT, for which the PBM binding z-score is -0.254 in [1]; -0.258 in [2]; -0.145 in test [3]; -0.0982 in [4]; -0.223 in test [5]; 0.359 in test [6]. Besides, the PBM binding z-score came to 1.35 in test [7]; 0.631 in test [8]; 0.46 in test [9]; 0.326 in [10]; 0.968 in [11]; 2.23 in test [12]. In addition, the PBM binding z-score was 0.568 in test [13]; 1.11 in [14]; -0.552 in test [15]; -0.0859 in [16]; 0.334 in test [17]; -0.223 in test [18]. Besides, the PBM binding z-score in test [19] amounted to 0.0853; in test [20], 0.801.
As to CGTCCAAGGTCAGAGAGGTCAGTGAATGCCGAGT, the PBM binding z-score came out at 6.03 in [1]; 5.21 in [2]; 3 in test [3]; 4.19 in [4]; 0.123 in test [5]; 4.72 in test [6]. For the same sequence, the PBM binding z-score is 3.4 in [7]; 4.41 in [8]; 0.873 in test [9]; 3.2 in [10]; 3.16 in [11]; 3.45 in [12]. Moreover, the PBM binding z-score in [13] was 0.28; in test [14], -0.412; in test [15], 5.38; in test [16], 6.23; in test [17], 12.3; in [18], 5.74. Also, the PBM binding z-score came out at 3.8 in [19] and 5.21 in test [20].
Take CAAACTAGATCACGAAAGGTCAAAGTCGAATGAC: the PBM binding z-score in [1] was 5.13; in test [2], 5.95; in [3] it was 5.88; in test [4], 5.7; in [5], 2.42; in [6] it was 5.61. The PBM binding z-score in test [7] was 4.16; in test [8] it was 5.04; in [9], 2.26; in test [10], 3.98; in test [11], 3.85; in test [12], 4.1. Besides, the PBM binding z-score came to 1.64 in test [13]; 2.11 in test [14]; 4.54 in [15]; 5.85 in test [16]; 2.42 in [17]; 6.41 in test [18]. For the same sequence, the PBM binding z-score turned out to be 2.84 in test [19] and 4.5 in [20].
